# Experimental data published in PubChem BioAssay (NCATS).
# A number with no mark means an inactive call. Results filed as inconclusive are left out. A call without a number means that no potency is given here. Active and inactive are the calls of the source. Calls come from the whole dose curve; as a rule, active = well fitted curve in the direction sought with a large enough effect; inconclusive = small, poorly fitted or top-dose-only effect, or another doubt; inactive = no such curve, though single readings can be large; an effect the other way counts as inactive or inconclusive.
# What was measured:
# [1] = biological target: Cytochrome P450 3A4 (Homo sapiens) (UniProt P08684); experiment: qHTS Assay for Inhibitors and Substrates of Cytochrome P450 3A4 (AID 884); note: nearly all actives have a fitted effect of over 50% in size; note: potency is the fitted concentration of half-maximal effect; for activity change, negative = inhibition: series mostly up to about 57 µM
# Procedure, shortened: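 20 nM human CYP3A4 with 25 uM Luciferin-PPXE (at KM) in 200 mM KPO4, preincubated 10 min with compound; NADPH regeneration started a 60 min RT reaction. Luciferin detected by luminescence, normalized to 57 uM ketoconazole as full inhibition.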
# [2] = biological target: Cytochrome P450 2C9 (Homo sapiens) (UniProt P11712); experiment: qHTS Assay for Inhibitors and Substrates of Cytochrome P450 2C9 (AID 883); note: nearly all actives have a fitted effect of over 60% in size; note: potency is the fitted concentration of half-maximal effect
# Procedure, shortened: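 Human CYP2C9 (10nM) with Luciferin-H at 100uM (its KM) in 25mM KPO4; compound preincubated 10 min at 37C, then NADPH regeneration for 60 min at 37C. Luciferin read by luminescence after detection reagent; normalized to 57uM sulphaphenazole as full inhibition.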
# [3] = Confirmation and Secondary Assay for Modulators of Hemoglobin Beta Chain Splicing at IVS2 705 locus (AID 930);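 note: HeLa cells stably expressing the EGFP-705 splicing reporter; GFP fluorescence per well restored by corrected splicing of the IVS2-705 intron in EGFP; series mostly up to about 46 µM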
# Procedure, shortened: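 HeLa IVS2-705 EGFP reporter cells, 500/well, compound 2 d at 37C; correct splicing yields fluorescent EGFP. Control: 500 nM antisense PNA. Read-out: total peak GFP intensity.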
# [4] = Confirmation and Secondary Assay for Modulators of Hemoglobin Beta Chain Splicing at IVS2 654 locus (AID 910);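 note: HeLa cells stably carrying EGFP split by mutant beta-globin IVS2-654 intron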
# Procedure, shortened: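 HeLa cells stably expressing EGFP interrupted by β-globin IVS2-654 intron, seeded overnight in Opti-MEM/2% FCS, then treated 2 days at 37 °C. Restored splicing read as total peak GFP intensity per well by laser scanning cytometry (488 nm excitation, 500–520 nm emission); 500 nM antisense PNA as control.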
# [5] = biological target: Cytochrome P450 3A4 (Homo sapiens) (UniProt P08684); experiment: qHTS Assay for Activators of Cytochrome P450 3A4 (AID 885); note: nearly all actives have a fitted effect of over 65% in size; note: potency is the fitted concentration of half-maximal effect
# Procedure, shortened: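 Quantitative HTS format: compounds preincubated with 20nM human CYP3A4 and Luciferin-PPXE substrate at KM, reaction started by NADPH regeneration, stopped after 60 min, luciferase luminescence read 20 min later.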
# [6] = biological target: Cytochrome P450 2D6 (Homo sapiens) (UniProt P10635); experiment: qHTS Assay for Inhibitors and Substrates of Cytochrome P450 2D6 (AID 891); details: recombinant CYP2D6, luciferin-ME EGE luminescence; note: potency is the fitted concentration of half-maximal effect; nearly all actives have a fitted effect of over 60% in size
# Procedure: NIH Molecular Libraries Screening Centers Network [MLSCN]
# NIH Chemical Genomics Center [NCGC]
# The P450 gene superfamily is involved in the metabolism and clearance of xenobiotics. This assay used human CYP2D6 to measure the demethylation of ethylene glycol ester of luciferin 6' methyl ether (Luciferin-ME EGE; […]) to luciferin. The luciferin is then measured by luminescence after the addition of a luciferase detection reagent. Luciferin-ME EGE concentration in the assay was equal to its Km for CYP2D6. Inhibitors and some substrates limit the production of luciferin, and decrease measured luminescence.
# NCGC Assay Protocol Summary:
# Two uL of enzyme and substrate mix (final concentrations: 5nM CYP2D6, 30uM Luciferin-ME EGE, 100mM KPO4) were dispensed into a white, solid bottom 1536-well microtiter plate. 23nL of compound was transferred by a pin tool. The plate was incubated at room temperature for 10 min. Two uL of an NADPH regeneration solution (Promega supplied reagent) was dispensed and the reaction was allowed to continue for 60 min at room temperature. Then the reaction was stopped by reconstituted luciferin detection buffer. After another 20 min of incubation the plate was read on the ViewLux (Perkin Elmer) at 60 sec exposure and 2x2 binning. This protocol was carried out with Promega-Glo reagents and further information can be found at http://www.promega.com/tbs/tb325/tb325.pdf. Data were normalized to the to AC100 inhibition (1.43 uM quinidine).
# Keywords: P450, CYP2D6, Luciferase, MLSMR, MLSCN, NIH Roadmap, qHTS, NCGC
# [7] = biological target: Cytochrome P450 2C19 (Homo sapiens) (UniProt P33261); experiment: qHTS Assay for Inhibitors and Substrates of Cytochrome P450 2C19 (AID 899); details: recombinant CYP2C19, luciferin-H EGE luminescence; note: potency is the fitted concentration of half-maximal effect; nearly all actives have a fitted effect of over 60% in size
# Procedure, shortened: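 5 nM human CYP2C19 with 10uM Luciferin-H EGE (at KM) in 50mM KPO4, compound preincubated 10 min at 37C, then NADPH regeneration for 60 min at 37C. Luciferin read by luminescence after detection reagent; normalized to 57uM ketoconazole as full inhibition.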
# [8] = Cellular Toxicity (caspase-3) N2a (AID 665);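 note: compound exposure lasted 16 h at 37 °C before readout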
# Procedure, shortened: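 Mouse N2a neuroblastoma cells (1500/well) were treated with compounds for 16 h at 37 °C, then caspase-3/7 activity was read by Caspase-Glo luminescence after 1 h at room temperature. Data were normalized to DMSO and 10 uM staurosporine; AC50 from Hill fits.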
# [9] = Cellular Toxicity (caspase-3) NIH 3T3 (AID 666);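 note: caspase signal read after 16 h compound exposure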
# Procedure, shortened: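 Mouse NIH 3T3 fibroblasts (1000 cells/well) were treated with compound for 16 hr at 37°C in complete medium; caspase-3/7 activity was read by Caspase-Glo luminescence. Normalized to DMSO and 100 uM tamoxifen; AC50 from Hill fits.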
# [10] = Cellular Toxicity (caspase-3) Renal Proximal Tubule (AID 667);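 note: cells exposed to compound for 16 hours at 37 °C before detection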
# Procedure, shortened: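 In qHTS format, rat primary proximal tubule cells seeded at 1000 per well are exposed to compounds for 16 hours at 37 °C. An increase in Caspase-Glo 3/7 luminescence indicates caspase activation.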
# Chain of Cytochrome P450 2C9 (Homo sapiens) (P11712 whole entry, looked up): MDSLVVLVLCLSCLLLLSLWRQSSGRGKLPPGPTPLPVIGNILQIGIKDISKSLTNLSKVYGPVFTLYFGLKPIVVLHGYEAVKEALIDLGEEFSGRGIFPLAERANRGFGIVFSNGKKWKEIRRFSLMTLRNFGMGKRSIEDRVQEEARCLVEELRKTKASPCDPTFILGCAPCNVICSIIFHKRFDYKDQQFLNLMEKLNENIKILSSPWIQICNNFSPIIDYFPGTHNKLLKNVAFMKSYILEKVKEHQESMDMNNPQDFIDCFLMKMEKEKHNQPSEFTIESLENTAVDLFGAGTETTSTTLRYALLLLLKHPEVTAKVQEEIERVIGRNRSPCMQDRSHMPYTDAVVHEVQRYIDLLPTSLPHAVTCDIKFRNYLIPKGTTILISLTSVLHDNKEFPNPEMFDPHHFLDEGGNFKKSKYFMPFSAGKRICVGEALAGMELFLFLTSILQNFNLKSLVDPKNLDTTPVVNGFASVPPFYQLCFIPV
# Chain of Cytochrome P450 3A4 (Homo sapiens) (P08684 whole entry, looked up): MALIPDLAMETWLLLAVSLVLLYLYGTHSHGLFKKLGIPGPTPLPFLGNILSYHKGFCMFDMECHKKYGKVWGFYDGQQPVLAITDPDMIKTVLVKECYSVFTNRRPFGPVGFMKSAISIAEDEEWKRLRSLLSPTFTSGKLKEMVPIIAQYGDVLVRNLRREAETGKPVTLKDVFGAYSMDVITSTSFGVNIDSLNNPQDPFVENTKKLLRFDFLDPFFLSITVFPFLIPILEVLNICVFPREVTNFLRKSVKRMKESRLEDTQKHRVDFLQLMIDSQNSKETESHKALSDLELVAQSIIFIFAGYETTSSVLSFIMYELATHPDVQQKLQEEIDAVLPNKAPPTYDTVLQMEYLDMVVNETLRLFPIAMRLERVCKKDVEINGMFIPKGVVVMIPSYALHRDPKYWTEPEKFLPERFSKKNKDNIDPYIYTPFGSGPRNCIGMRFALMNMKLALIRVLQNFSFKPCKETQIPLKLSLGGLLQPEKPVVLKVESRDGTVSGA
# Chain of Cytochrome P450 2D6 (Homo sapiens) (P10635 whole entry, looked up): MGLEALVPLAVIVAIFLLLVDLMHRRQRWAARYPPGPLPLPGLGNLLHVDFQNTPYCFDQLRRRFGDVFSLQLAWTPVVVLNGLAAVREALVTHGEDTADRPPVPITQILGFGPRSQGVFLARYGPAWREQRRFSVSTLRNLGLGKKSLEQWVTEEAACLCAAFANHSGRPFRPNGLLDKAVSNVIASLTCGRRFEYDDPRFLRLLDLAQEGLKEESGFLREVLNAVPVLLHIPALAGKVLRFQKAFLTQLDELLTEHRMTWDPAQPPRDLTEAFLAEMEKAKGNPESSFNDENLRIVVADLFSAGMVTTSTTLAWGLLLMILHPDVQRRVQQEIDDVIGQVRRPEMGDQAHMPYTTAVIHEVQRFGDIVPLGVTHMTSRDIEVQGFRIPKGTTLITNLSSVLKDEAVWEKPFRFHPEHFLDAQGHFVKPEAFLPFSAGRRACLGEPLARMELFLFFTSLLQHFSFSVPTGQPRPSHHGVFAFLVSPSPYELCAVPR
# Chain of Cytochrome P450 2C19 (Homo sapiens) (P33261 whole entry, looked up): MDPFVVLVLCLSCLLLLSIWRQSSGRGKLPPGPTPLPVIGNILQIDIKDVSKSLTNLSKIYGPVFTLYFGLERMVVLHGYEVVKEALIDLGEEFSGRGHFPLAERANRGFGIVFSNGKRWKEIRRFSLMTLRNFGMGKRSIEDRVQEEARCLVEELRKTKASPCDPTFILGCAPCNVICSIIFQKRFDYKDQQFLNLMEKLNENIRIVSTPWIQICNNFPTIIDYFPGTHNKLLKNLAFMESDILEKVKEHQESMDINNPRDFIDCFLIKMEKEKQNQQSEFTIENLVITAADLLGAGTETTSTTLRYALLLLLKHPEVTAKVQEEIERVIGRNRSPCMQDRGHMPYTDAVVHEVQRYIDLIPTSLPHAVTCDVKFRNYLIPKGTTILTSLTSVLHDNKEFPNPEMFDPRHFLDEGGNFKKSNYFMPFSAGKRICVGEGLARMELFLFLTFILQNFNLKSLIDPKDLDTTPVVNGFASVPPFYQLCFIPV
structure (smiles),measurement,setting,value
COc1ccc2cc1Oc1ccc(cc1)C[C@H]1c3cc(c(OC)cc3CCN1C)Oc1c(OC)c(OC)cc3c1[C@H](C2)N(C)CC3,Potency,[1],inactive
Cc1cc2nc3c(=O)[nH]c(=O)nc-3n(CC(O)C(O)C(O)CO)c2cc1C (stereo unspecified),Potency,[2],inactive
same,Potency,[1],inactive
same,outcome,[3],inactive
COc1ccc2ccc(=O)oc2c1CC=C(C)C,outcome,[4],inactive
same,outcome,[3],inactive
COc1ccnc(CS(=O)c2nc3ccc(OC(F)F)cc3[nH]2)c1OC (stereo unspecified),outcome,[4],inactive
same,outcome,[3],inactive
CC1(C)OC2CC3C4CC(F)C5=CC(=O)C=CC5(C)C4C(O)CC3(C)[C@]2(C(=O)CO)O1 (stereo partly specified),Potency,[5],inactive
same,outcome,[4],inactive
same,outcome,[3],inactive
CCC(c1ccc(O)cc1)C(CC)c1ccc(O)cc1 (stereo unspecified),outcome,[4],inactive
same,outcome,[3],inactive
O=C1C(CCC(O)c2ccc(F)cc2)C(c2ccc(O)cc2)N1c1ccc(F)cc1 (stereo unspecified),outcome,[4],inactive
same,outcome,[3],inactive
CN1CCN2c3ncccc3Cc3ccccc3C2C1 (stereo unspecified),Potency,[2],0.0501 µM (active)
same,Potency,[6],0.501 µM (active)
same,Potency,[7],0.0501 µM (active)
NC(=O)c1nnn(Cc2cc(Cl)c(C(=O)c3ccc(Cl)cc3)c(Cl)c2)c1N,"activity change, negative = inhibition",[2],52.5% [at 11.4 µM]
CS(=O)(=O)c1ccc(C2=C(c3ccccc3)C(=O)OC2)cc1,Potency,[1],inactive
same,outcome,[4],inactive
same,outcome,[3],inactive
CCC(=C(CC)c1ccc(O)cc1)c1ccc(O)cc1,Potency,[2],12.6 µM (active)
Cc1ccc(NC(=O)c2cccc(N(C)C)c2)cc1NC(=O)c1ccc(O)cc1,Potency,[2],inactive
CN1C(=O)C(Cc2c[nH]c3ccccc23)NC1=S (stereo unspecified),Potency,[1],6.31 µM (active)
same,Potency,[5],inactive
COC1CCC(C(=O)c2ccc3nc4c(cc3c2)CCCO4)CC1 (stereo unspecified),Potency,[1],inactive
same,Potency,[5],5.01 µM (active)
NS(=O)(=O)c1cc(Cl)c(Cl)c(S(N)(=O)=O)c1,Potency,[2],inactive
Cc1ccc2c(c1)C(=O)[C@]1(O)CCN(c3ccccc3)C1=N2,Potency,[5],inactive
O=c1cc(-c2ccc(O)c(O)c2)oc2cc(O)cc(O)c12,Potency,[5],inactive
CC(NCCc1ccc(O)cc1)C(O)c1ccc(O)cc1 (stereo unspecified),Potency,[1],inactive
same,outcome,[4],inactive
same,outcome,[3],inactive
Cc1cc(NC(=O)Nc2ccc(N(C)C)cc2)c2cc(F)cc(F)c2n1,Potency,[2],6.31 µM (active)
same,Potency,[1],6.31 µM (active)
same,Potency,[5],inactive
CN(C)CCN(Cc1ccc(Cl)cc1)c1ccccn1,Potency,[6],0.02 µM (active)
same,Potency,[7],6.31 µM (active)
C[C@@H]1C[C@H]2[C@@H]3CCC4=CC(=O)C=C[C@]4(C)[C@@]3(F)[C@@H](O)C[C@]2(C)[C@@]1(O)C(=O)CO,outcome,[8],inactive
same,outcome,[9],inactive
same,outcome,[10],inactive
CN(C)c1ccccc1CN1CCCN(Cc2ccccc2N(C)C)C1c1ccncc1,"activity change, positive = activation",[5],-30.9% [at 11.4 µM]
same,Potency,[6],1.26 µM (active)
CCCCC(C=O)NC(=O)C(CC(C)C)NC(=O)OCc1ccccc1 (stereo unspecified),Potency,[5],inactive
NCC1CCC(C(=O)O)CC1 (stereo unspecified),outcome,[4],inactive
same,outcome,[3],inactive
OC(c1cc(C(F)(F)F)nc2c(C(F)(F)F)cccc12)C1CCCCN1 (stereo unspecified),outcome,[4],inactive
same,outcome,[3],inactive
Clc1ccc(COC(Cn2ccnc2)c2ccc(Cl)cc2Cl)c(Cl)c1 (stereo unspecified),Potency,[2],0.316 µM (active)
CC[C@H](C)C(=O)O[C@H]1C[C@H](O)C=C2C=C[C@H](C)[C@H](CC[C@@H](O)C[C@@H](O)CC(=O)O)[C@H]21,Potency,[1],inactive
